Sampled rows, rich in hits. Any-hit rate of the full collection: about 4.6%.
D1 agonist: human D1 receptor agonism; HEK293 T-REx D1 cells, calcium flux, agonist mode; activation, % at 2 µM; 1% of 360,000 active; AID 504660; further: 0% is about no effect
Target sequence (P21728 whole entry, looked up): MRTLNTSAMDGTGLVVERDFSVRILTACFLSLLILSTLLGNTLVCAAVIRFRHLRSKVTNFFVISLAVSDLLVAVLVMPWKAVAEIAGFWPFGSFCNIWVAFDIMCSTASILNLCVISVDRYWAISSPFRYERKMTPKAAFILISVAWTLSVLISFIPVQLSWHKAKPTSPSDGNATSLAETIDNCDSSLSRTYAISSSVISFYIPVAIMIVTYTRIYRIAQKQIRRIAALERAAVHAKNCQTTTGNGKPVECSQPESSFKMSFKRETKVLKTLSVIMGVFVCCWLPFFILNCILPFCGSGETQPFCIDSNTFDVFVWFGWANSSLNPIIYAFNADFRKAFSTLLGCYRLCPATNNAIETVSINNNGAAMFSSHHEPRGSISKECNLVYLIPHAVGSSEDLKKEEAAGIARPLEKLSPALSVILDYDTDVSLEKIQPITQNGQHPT
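Tetracycline-induced HEK293 TREx D1 cells, force-coupled to calcium signalling, were dye-loaded with a no-wash calcium kit. Compound was pin-added after a 10 s baseline. Fluorescence was read kinetically at 1 cycle/s for 180 s, with calcium rises flagged as agonism.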
TRHR ag: TRH receptor (human) agonism; activation, % at 2 µM; P34981; TRHR cells, calcium flux fluo-8, FDSS agonist mode; 0.18% of 360,000 active; further: 0% is about no effect
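TRHR-expressing cells loaded with fluo-8 calcium dye; 23 nL library compound pin-transferred, kinetic FDSS fluorescence (Ex 480/Em 530) recorded about 180 s for agonist-induced calcium release, before a 10 nM TRH EC20 addition for potentiator mode.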
D1 PAM: enhances dopamine response at the human D1 receptor. P21728. potentiation, % at 10 µM. 0.036% of 360,000 active. HEK293 TREx D1 cells, calcium flux, dopamine EC20 potentiation; in the data active means potentiation above about 30%; further: 0% is about no effect
D1 antagonist: blocks dopamine activation of the human D1 receptor; AID 504652; 3.2% of 360,000 active; activity change, negative = inhibition, % at 10 µM; HEK293 TREx D1 cells, calcium flux, dopamine EC80; active compounds read low; in the data active means activity change below about -30%; further: on the % scale 0 is the no-effect control and ±100 the full control effect
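HEK293 T-REx cells expressing inducible, force-coupled D1 receptor; no-wash Ca dye, 30–90 min RT. Cmpd → 180 s read at 1 Hz → EC80 DA → 180 s read.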
TRHR enhancer: allosterically enhances the human TRH receptor; P34981; TRHR cells, fluo-8 calcium fluorescence, EC20 TRH enhancement; enhancement, % at 2 µM; 0.66% of 360,000 active; AID 493056; in the data active means enhancement above about 30%; further: 0% is about no effect
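TRHR-expressing cells loaded with fluo-8 calcium dye were read kinetically (ex 480/em 530) during compound addition, then stimulated with an EC20 of TRH (10 nM final). Enhancement of the Gq-mediated intracellular calcium response was scored.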
Starred values were filed as active, the others as inactive; ! = a repeat was not active. Unless noted, no stated cut-off is given here; in the data, active means activation above about 30%; inactive means the rest.

For COc1ccc(/C=C2\N=C(C)N(c3ccc4ccccc4c3)C2=O)cc1OC the results were D1 agonist 8.1, TRHR ag 2.5, D1 PAM -6.7, D1 antagonist -43.4* and TRHR enhancer -8.6.
CCCCOc1ccc(C(=O)Nc2cccc(C)n2)cc1 was read as D1 agonist 5.9, TRHR ag -0.5, D1 PAM -4.4, D1 antagonist -7.6 and TRHR enhancer -3.5.
For CCCOC(=O)CCCN1C(=O)/C(=C2\SC(=S)N(CCCC(=O)OCCC)C2=O)SC1=S the results were D1 agonist 8.8, TRHR ag 1.4, D1 PAM 2.5, D1 antagonist -16.5 and TRHR enhancer -2.3.
O=[N+]([O-])c1cccc(-c2csc(N/N=C/c3cccc(O)c3)n2)c1 was read as D1 agonist 1.7, TRHR ag 0.9, D1 PAM -12.2, D1 antagonist -43.0* and TRHR enhancer -1.5.
`Cc1cccc2sc(N(CCCN(C)C)C(=O)c3ccc(Cl)s3)nc12` gave D1 agonist 36.7*!, TRHR ag 0.3, D1 PAM -2.9, D1 antagonist -0.8 and TRHR enhancer -6.9.
Screening COc1cccc(NC(=S)NCCC(c2ccccc2)c2ccccc2)c1 returned D1 agonist 19.7, TRHR ag -2.3, D1 PAM -9.0, D1 antagonist -49.9* and TRHR enhancer 6.2.
Cc1noc(/C=C/c2ccccc2F)c1S(=O)(=O)N1CCC(C(=O)Nc2ccc(C#N)cc2)CC1 was read as D1 agonist 2.0, TRHR ag 0.5, D1 PAM 0.6, D1 antagonist -10.3 and TRHR enhancer -1.3.
For O=C(Nc1ccccc1)Nc1ccc(F)c([N+](=O)[O-])c1 the results were D1 agonist 29.5, TRHR ag 2.6, D1 PAM -10.7, D1 antagonist -47.7* and TRHR enhancer -7.4.
For COCCN(Cc1cc2cc3c(cc2nc1Cl)OCO3)C(=O)c1ccc(C)cc1 the results were D1 agonist 66.3*, TRHR ag -0.7, D1 PAM 2.8, D1 antagonist -2.9 and TRHR enhancer 4.7.
Cc1nc2c(-c3ccccc3)c(C)nn2c(C)c1CCC(=O)NCc1ccccc1 was read as D1 agonist -0.1, TRHR ag -0.1, D1 PAM -5.5, D1 antagonist -25.6 and TRHR enhancer -4.4.
`Cc1cccc(-c2nc3ccccc3c(=O)[nH]2)c1` gave D1 agonist 0.1, TRHR ag 0.0, D1 PAM 9.5, D1 antagonist -30.4* and TRHR enhancer 4.3.
`CCOc1ccc(C2C(C#N)=C(N)SC(N)=C2C#N)cc1OC` gave D1 agonist 40.2*, TRHR ag 16.3, D1 PAM -1.9, D1 antagonist -11.0 and TRHR enhancer 0.8.
`CCOC(=O)c1cccc(NC(=O)CCc2c(C)nn(-c3ccc(N4CCOCC4)nn3)c2C)c1` gave D1 agonist -0.5, TRHR ag -0.5, D1 PAM -1.9, D1 antagonist 10.5 and TRHR enhancer -3.0.
Screening CS(=O)(=O)Nc1ccc(C(=O)Nc2ccc3ccccc3c2)cc1 returned D1 agonist 2.1, TRHR ag 0.0, D1 PAM -5.6, D1 antagonist -38.1* and TRHR enhancer 14.8.
For Cc1ncc([N+](=O)[O-])n1CCOC(=O)NC(Nc1ccc(F)cc1)C(Cl)(Cl)Cl (configuration not stated) the results were D1 agonist 3.8, TRHR ag -0.4, D1 PAM 6.3, D1 antagonist 1.6 and TRHR enhancer -6.3.
For Cc1ccccc1NC(NC(=O)OCCn1c([N+](=O)[O-])cnc1C)C(Cl)(Cl)Cl (configuration not stated) the results were D1 agonist 5.5, TRHR ag -1.4, D1 PAM -3.8, D1 antagonist -33.1* and TRHR enhancer -0.2.
Screening C/C(=N\Nc1nccnc1Cl)c1ccc([N+](=O)[O-])cc1 returned D1 agonist 0.3, TRHR ag -0.9, D1 PAM -4.8, D1 antagonist -61.1* and TRHR enhancer 0.6.
`CCN(CC)C(=O)c1ccc(CS(=O)(=O)Cc2ccccc2)cc1` gave D1 agonist 6.5, TRHR ag 1.3, D1 PAM -0.3, D1 antagonist -30.7* and TRHR enhancer -6.4.
Screening CCCCNC(=O)CN1C(=O)c2c(c3ccccc3n2C)C1c1ccc(OC)cc1 (configuration not stated) returned D1 agonist 1.1, TRHR ag 0.3, D1 PAM -1.6, D1 antagonist -0.4 and TRHR enhancer -8.5.
COc1ccccc1N=Nc1c(O)[nH]c2ccc(Br)cc12 was read as D1 agonist 4.4, TRHR ag 3.6, D1 PAM -4.6, D1 antagonist -60.0* and TRHR enhancer 2.5.
`COC(=O)C(/C=N/OCc1ccc([N+](=O)[O-])cc1)NC(=O)c1ccccc1` (configuration not stated) gave D1 agonist 30.2*, TRHR ag 2.5, D1 PAM -2.6, D1 antagonist 2.8 and TRHR enhancer -6.9.
`CCc1ccc(NC(=O)c2sc3nc(C)nc(N4CCN(c5ccccn5)CC4)c3c2C)cc1` gave D1 agonist 2.3, TRHR ag 0.9, D1 PAM -12.2, D1 antagonist -84.1* and TRHR enhancer 3.0.
O=C(NC(=S)Nc1ccc(Oc2ccc(Cl)cc2)cc1)c1ccccc1 was read as D1 agonist 6.5, TRHR ag 0.6, D1 PAM -9.4, D1 antagonist 16.9 and TRHR enhancer -5.9.
Cc1nc(N2C(=O)c3oc4ccccc4c(=O)c3C2c2cccc(OCCC(C)C)c2)sc1C (configuration not stated) was read as D1 agonist 1.4, TRHR ag 0.3, D1 PAM -4.2, D1 antagonist -5.7 and TRHR enhancer -1.0.
`CCCN1C(=O)S/C(=C\c2ccc(N3CCOCC3)cc2C)C1=O` gave D1 agonist 5.0, TRHR ag -0.6, D1 PAM -6.2, D1 antagonist -3.0 and TRHR enhancer 10.2.
C[C@@H](NC(=O)c1[nH]cnc1C(=O)Nc1ccccc1)c1ccccc1 was read as D1 agonist -2.4, TRHR ag 0.8, D1 PAM 1.8 and TRHR enhancer 35.8*.
`COc1cc(C)ccc1OCCSc1nc2ccc(NC(=O)c3cccs3)cc2s1` gave D1 agonist 0.0, TRHR ag -0.9, D1 PAM -1.1, D1 antagonist -4.6 and TRHR enhancer 3.5.
Screening CCN(CC)c1ccc(-n2c(C)cc(C=O)c2C)cc1 returned D1 agonist 3.1, TRHR ag -0.5, D1 PAM 0.6, D1 antagonist -32.1* and TRHR enhancer -9.2.
Screening O=c1[nH]c(CN2CCN(c3ccc(O)cc3)CC2)nc2scc(-c3ccc(Cl)cc3)c12 returned D1 agonist 0.7, TRHR ag -1.3, D1 PAM -8.8, D1 antagonist -33.0* and TRHR enhancer -2.9.
`CN(C)/C=C(/C(=O)c1ccc(Cl)cc1)n1cncn1` gave D1 agonist 2.9, TRHR ag 0.2, D1 PAM -3.4, D1 antagonist -33.0* and TRHR enhancer -1.1.
Screening CC(C)=CC(=O)Nc1ccc(S(=O)(=O)Nc2ccccn2)cc1 returned D1 agonist 0.2, TRHR ag 0.3, D1 PAM -13.9, D1 antagonist 9.5 and TRHR enhancer 36.8*.
